High-throughput results from PubChem BioAssay.
Rab9 prom act = Rab9 promoter activation | Huh7 Rab9 promoter-luciferase reporter, luminescence, 24 h | Potency, µM (highest dose often 9.22 µM), for the others: at the top dose activation, negative = inhibition, actives largely listed as activators | hit rate 2.8% among 320,000 | AID 485297; further: % of control where 0% means no effect; nearly all actives have a fitted effect of over 60% in size
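Huh7 reporter line, Rab9 promoter upstream of luciferase. Compound exposure 24 h at 37 °C in reduced-serum medium with 10% FBS. Read-out: luminescence.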
NPC1 prom act = activators of NPC1 promoter; Huh7 NPC1 promoter luciferase reporter, 24 h; hit rate 2.4% among 320,000; Potency, µM (highest dose often 9.22 µM), without a hit: at the top dose activation, actives largely listed as activators; further: % of control where 0% means no effect; nearly all actives have a fitted effect of over 60% in size
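Luminescence from an NPC1 promoter-driven luciferase reporter in stably transfected Huh7 cells was measured after 24 h compound treatment at 37 °C, followed by 10 min ambient incubation with luciferase detection reagent.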
SMN2 splice up = increases expression of the SMN2 splice variant | HEK293 SMN2-luciferase splicing reporter, luminescence, 30-36 h | Potency, µM (doses to about 46.1 µM), without a hit: at the top dose activity change, positive = activation, usual class: activators | hit rate 2.8% among 210,000; further: % of control where 0% means no effect; nearly all actives have a fitted effect of over 55% in size
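qHTS luciferase splicing reporter: luminescence rises when SMN2 exon 7 is included in transfected HEK293 cells. Compound exposure lasted 30-36 h at 37C, with 4.5 mM final sodium butyrate as control, followed by a ONE-Glo read.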
Luc counter = blocks Kinase-Glo luciferase, a counter-screen artifact | Kinase-Glo luciferase, ATP luminescence, 8 min | Potency, µM (highest dose often 38.3 µM), without a hit: top-dose activity change, negative = inhibition, actives largely listed as inhibitors | hit rate 0.28% among 200,000 | Q27757; further: on the % scale 0 is the no-effect control and ±100 the full control effect; nearly all actives have a fitted effect of over 60% in size
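Recombinant Kinase-Glo luciferase, 10 uM ATP (linear range), luciferin; imidazole pH 7.2 / KCl / MgCl2 / Tween / BSA buffer; 8 min RT; luminescence.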
ELG1 genotox = genotoxicity induction in ELG1-luciferase HEK293T cells. HEK293T ELG1-luciferase reporter, luminescence, 16 h. Potency, µM (top dose mostly 46 µM), for inactives: at the highest dose activity change, positive = activation, hits mostly activators. hit rate 1.3% among 330,000. AID 504466; further: % of control where 0% means no effect; nearly all actives have a fitted effect of over 60% in size
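Screening used a luciferase reporter fused to human ELG1 in HEK293T cells. Luminescence was read on a CCD plate imager after 16 hr exposure and 30 min ONE-Glo incubation.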
FLuc modulator = counter-screen for miR-21 project: firefly luciferase inhibitors or activators. purified FLuc, Km substrates, luminescence inhibition. Potency, µM (series often up to 57.5 µM), inactives show at the highest dose activity change, negative = inhibition, actives largely listed as inhibitors. hit rate 6.9% among 360,000;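 further: plate controls were vehicle for no effect and reference inhibitor for full effect; nearly all actives have a fitted effect of over 55% in size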
Target sequence (P08659 whole entry, looked up): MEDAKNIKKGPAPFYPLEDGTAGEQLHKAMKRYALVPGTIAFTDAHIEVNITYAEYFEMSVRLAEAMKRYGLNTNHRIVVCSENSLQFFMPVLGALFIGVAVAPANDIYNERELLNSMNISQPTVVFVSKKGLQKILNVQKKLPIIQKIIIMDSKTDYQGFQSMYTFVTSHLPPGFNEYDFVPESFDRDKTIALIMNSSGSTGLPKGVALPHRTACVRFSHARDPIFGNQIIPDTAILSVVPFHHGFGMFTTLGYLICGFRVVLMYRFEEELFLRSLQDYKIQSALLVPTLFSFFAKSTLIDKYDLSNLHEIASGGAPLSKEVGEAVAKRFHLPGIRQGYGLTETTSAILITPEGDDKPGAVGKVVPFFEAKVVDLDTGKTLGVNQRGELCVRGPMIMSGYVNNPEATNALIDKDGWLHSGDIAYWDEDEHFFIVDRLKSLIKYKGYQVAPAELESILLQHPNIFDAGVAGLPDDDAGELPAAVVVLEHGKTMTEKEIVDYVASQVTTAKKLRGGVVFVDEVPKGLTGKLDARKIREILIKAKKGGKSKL
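Purified P. pyralis luciferase, 10 nM final, with Km-level 10 uM D-luciferin and 10 uM ATP in 50 mM Tris acetate pH 7.5, 10 mM Mg acetate, 0.01% Tween-20, 0.05% BSA; 6-point qHTS titration about 60 µM downward; luminescence read.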
An asterisk follows results filed as active; ? = inconclusive; nt = not tested or not shown; [ ] = dose if it differs, or a comment. Rows were chosen to be rich in hits. Some 7.4% of all compounds tested hit in one or more screens of this group. The call rests on the fitted dose curve; in most records, active means well fitted curve in the direction sought with a large enough effect; inconclusive means small, poorly fitted or top-dose-only effect, or another doubt; inactive means no such curve, though single readings can be large; an effect the other way counts as inactive or inconclusive. Potency means the concentration at half of the fitted maximal effect.

SMILES | Rab9 prom act | NPC1 prom act | SMN2 splice up | Luc counter | ELG1 genotox | FLuc modulator
O=C(COc1ccc(Cl)cc1)Nc1sc2c(c1C(=O)Nc1cccc(Cl)c1)CCCC2 | nt | nt | -11% | nt | nt | ?
COCCNC(=O)c1cnn(-c2ccc(C)cc2C)c1C1CCN(C(=O)OC(C)(C)C)CC1 | nt | nt | nt | nt | nt | 3%
CCCC(=O)Nc1sc2c(c1C#N)CCCCC2 | 2.8µM* | 3.2µM* | 11µM* | 2% | ? | 9.5µM*
Cc1cccc(NC(=O)C(NS(=O)(=O)c2cccc3nsnc23)c2ccccc2)c1C (configuration not stated) | nt | nt | 0% | nt | nt | 2%
Cc1ccc(Nc2c(-c3ccc(N4CCOCC4)cc3)nc3ccc(C)cn23)cc1 | nt | nt | 6% | nt | nt | 0%
COc1ccc(C(CNC(=O)c2oc3ccccc3c2C)N2CCCC2)cc1 (configuration not stated) | -9% | -3% | nt | nt | -1% | 21µM*
CN(C)c1ccc(-c2ccccc2)nn1 | 1.6µM* | 1.6µM* | 16µM* | -26% | 8.2µM* | 11µM*
COc1ccc2c(c1)cc1c(=O)n(CC(=O)NC(C)C)nc(C)n12 | nt | nt | -6% | nt | nt | -1%
Cc1cc(OCc2nc(-c3cccnc3)no2)c(C)cc1Br | 12% | 11% | -3% | -2% | 13% | 6%
CC(=O)N1CCCC1c1nc2ccccc2n1Cc1cccc(Cl)c1 (configuration not stated) | nt | nt | nt | nt | nt | 3%
CCCCOc1ccc(C(=O)Nc2ccc(SC(F)F)cc2)cc1OC | -2% | 0% | -6% | 0% | 3% | -18%
Cc1ccc(SCc2ccc(C(=O)N3CCCC3)cc2)cc1 | ? | 25% | ? | -2% | 13% | 17µM*
O=C(CN1CCc2ccccc2C1)Nc1ccc(Br)cc1 | -8% | -1% | 11% | 19% | 10% | ?
CN1CCN(c2ccc(-c3ccc4ccccc4n3)cc2)CC1 | -39% | -34% | -65% | ? | -16% | 0.12µM*
CC(C)CN1C(=O)c2ccc(C(=O)Nc3ccccc3C(=O)O)cc2C1=O | 4.5µM* | 2.5µM* | nt | nt | ? | 3µM*
COc1ccc(/C=N/N=C2/SCC(=O)N2Cc2ccccc2)cc1 | 1.3µM* | 3.5µM* | nt | nt | ? | 4.8µM*
CC1(C)N([O-])c2cc([N+](=O)[O-])ccc2[N+]1=O | -24% | 0% | nt | nt | -1% | 11µM*
COc1cc(/C=N/N=C2/NC(=O)C(c3ccccc3)S2)ccc1O (configuration not stated) | -3% | -2% | 8% | 0% | ? | ?
CCOC(=O)C1(C(C)C)Oc2ccccc2C(c2ccc(OC)cc2)=C1C(=O)OC (configuration not stated) | nt | nt | nt | 1%[39.9 µM] | nt | nt
CCC1=Nc2cc(C(=O)NCCc3ccc(OC)c(OC)c3)ccc2Sc2ccccc21 | nt | nt | -39% | nt | nt | -3%
Cn1c(CN2CCOCC2)nc2cc(NC(=O)c3ccc(F)cc3)ccc21 | -3% | -3% | nt | 3% | -6% | 4%[2.3 µM]
C/C(=N\NS(=O)(=O)c1ccc(C)c([N+](=O)[O-])c1)c1cc2ccccc2o1 | 0% | -3% | 0% | -3% | -2% | -10%
O=C(Nc1ccc2ccccc2c1)c1ccccc1O | 3.5µM* | 4µM* | nt | nt | 0.23µM* | 0.3µM*
COc1cccc(NC(=O)c2ccccc2Br)c1 | 3.5µM* | 4µM* | nt | nt | ? | 15µM*
CC1CC(C)CN(C(=O)c2cc3c(s2)CCC3)C1 (configuration not stated) | 0% | 1% | -14% | 0% | 15% | -18%
SMILES | Rab9 prom act | NPC1 prom act | SMN2 splice up | Luc counter | ELG1 genotox | FLuc modulator
Cc1ccc2nc(-c3ccc(NC(=O)C(F)(F)F)cc3)sc2c1 | nt | nt | 3% | nt | nt | 0.48µM*
COC(=O)c1sc(NC(=S)NC(=O)c2ccc(F)cc2)nc1C | ? | 27% | -36% | 1% | 10% | 3%
c1ccc(SCCSc2ccccc2)cc1 | nt | nt | 4% | nt | nt | nt
COc1ccc(NC(=O)CCCc2ccccc2)cc1OC | 4µM* | 3.5µM* | nt | nt | 18µM* | ?
CCOC(=O)N1CCc2c(sc3c2c(=O)n(Cc2ccccc2)c(=O)n3CC(=O)Nc2ccc(C)cc2C)C1 | nt | nt | -11% | nt | nt | 0%
CC1=NN(C(N)=S)C(=O)C1N=Nc1c(C)cc(C)cc1C (configuration not stated) | 26% | -1% | -26% | 1% | ? | ?
Cc1nn(CCC(=O)Nc2ccc(Cl)cc2)c(C)c1S(=O)(=O)N1CCCCC1 | nt | nt | nt | nt | nt | -11%
CCN(CC)S(=O)(=O)c1ccc2c(c1)N(CC(=O)Nc1ccc(OC)cc1)C(=O)CS2 | nt | nt | -3% | nt | nt | -2%
COc1ccc2oc(=O)c(-c3nc4ccc(C)cc4[nH]3)cc2c1 | nt | nt | nt | nt | nt | -3%
O=C(/C=C/c1ccccc1)c1ccccn1 | ? | ? | -11% | 14µM* | 19% | 1.3µM*
Cc1ccc(NC(=O)CCC(=O)c2cccs2)cc1 | -3% | 0% | -24% | 0% | 9% | 11µM*
CCOc1ccc(CCNC(=O)CSCc2nc(-c3cccc(C)c3)oc2C)cc1OCC | nt | nt | -51% | nt | nt | -17%
CSc1ccc(/C=C/c2nc3ccccc3n2S(=O)(=O)c2ccc(F)c(C)c2)cc1 | nt | nt | nt | nt | nt | 0.27µM*
CC(C)c1ccc(CNc2nc(-c3ccco3)nn2C(=O)c2ccc([N+](=O)[O-])cc2)cc1 | nt | nt | nt | nt | nt | -10%
Cc1oc2ccc(O)c(CN3CCN(Cc4ccccc4)CC3)c2c1C(=O)Nc1ccccc1 | nt | nt | -10% | nt | nt | -9%
CN(/N=C/c1ccncc1)c1cnc2ccccc2n1 | 4µM* | ? | 11µM* | -1% | 2% | 4.8µM*
CC(C)c1ccc(/C=N/Nc2cc(N3CCOCC3)nc(N3CCOCC3)n2)cc1 | -3% | 1% | -3% | 4% | -7% | 3%
O=c1c2c(nc3n1CCCCC3)sc1c(O)c(Br)ccc12 | 2.8µM* | 4µM* | 16µM* | -15% | 2.3µM* | 2.7µM*
Cn1c(N)c(C(=O)N/N=C/c2ccccc2)sc1=S | 3% | -1% | nt | nt | 4% | 0%
Cc1ccc(O)c(NC2=C(Cl)C(=O)N(Cc3ccccc3)C2=O)c1 | -7% | -1% | 3% | 0% | 0% | 21µM*
Cc1ccccc1Oc1ccc(Oc2ccccc2C)nn1 | ? | 4µM* | ? | -1% | ? | ?
Cc1cccc(NC(=O)c2ccc(N(C)C3CCCCC3)c([N+](=O)[O-])c2)n1 | 20% | 26% | 4% | -3% | -16% | 11µM*
C=CCn1c(CCCOc2ccc(Cl)cc2Cl)nnc1SCC(=O)Nc1nccs1 | 7% | 0% | -2% | -2% | -3% | 13µM*
CC1CCN(C2=NC(=O)/C(=C/c3cn(-c4ccccc4)nc3-c3cccc(S(=O)(=O)N(C)C)c3)S2)CC1 | ? | 23% | -2% | 0% | 1% | 2.7µM*
